The text below walks through data of publication PMC8384837, “Expanding the binding specificity for RNA recognition by a PUF domain”.

Common to all, as to assay: yeast three-hybrid, YBZ-1, SC-Leu-His + 0.5 mM 3-AT, 4 days
Holding throughout (conditions): tags: N-Gal4 AD-HA kept; label: inside an RPR1-promoter hybrid RNA with tandem MS2 sites; ssRNA

In one experiment the target is PUM1 PUF domain R7-KHF (Homo sapiens, UniProt Q14671 828-1176, S1079K;N1080H;E1083F). The procedure, abridged:
(§1)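 A centromeric plasmid in strain YBZ-1 co-expressed Pumilio-1 PUF domain libraries, randomized at the three base-contacting residues of each repeat, with matching RNA elements; the strain carries a LexA–MS2 coat fusion and a HIS3 reporter. After four days on SC-Leu (input) or SC-Leu-His + 0.5 mM 3-AT (selection), the repeat regions were PCR-amplified and Illumina-sequenced. The interaction score is the log change in variant frequency from input to selection, using log2 and a pseudocount of 1 where absent.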

Another experiment deals with PUM1 PUF domain R1-VKK (Homo sapiens, UniProt Q14671 828-1176, S863V;R864K;Q867K). In outline:
as §1

For another experiment, the target named is PUM1 PUF domain R1-RNQ (Homo sapiens, UniProt Q14671 828-1176, S863R;R864N). The procedure, abridged:
as §1

In another experiment the target is PUM1 PUF domain R7-QSN (Homo sapiens, UniProt Q14671 828-1176, S1079Q;N1080S;E1083N). In outline: as §1
PUM1 PUF domain R7-QSN, sequence (Q14671 828-1176 S1079Q/N1080S/E1083N): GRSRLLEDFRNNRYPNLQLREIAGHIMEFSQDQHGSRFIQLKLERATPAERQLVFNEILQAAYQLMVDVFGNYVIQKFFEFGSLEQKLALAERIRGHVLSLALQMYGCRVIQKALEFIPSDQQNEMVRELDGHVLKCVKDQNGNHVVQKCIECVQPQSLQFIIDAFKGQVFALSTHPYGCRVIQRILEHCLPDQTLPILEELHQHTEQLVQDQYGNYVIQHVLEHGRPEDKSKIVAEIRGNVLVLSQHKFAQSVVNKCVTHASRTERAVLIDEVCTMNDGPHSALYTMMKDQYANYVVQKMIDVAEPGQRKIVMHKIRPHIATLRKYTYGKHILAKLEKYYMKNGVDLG
The next experiment addresses PUM1 PUF domain R7-KVV (Homo sapiens, UniProt Q14671 828-1176, S1079K;N1080V;E1083V). The procedure, abridged: as §1
In another experiment the target is PUM1 PUF domain R3-RNA (Homo sapiens, UniProt Q14671 828-1176, C935R;R936N;Q939A). In outline: as §1
PUM1 PUF domain R3-RNA, sequence (Q14671 828-1176 C935R/R936N/Q939A): as the sequence (Q14671 828-1176 S1079Q/N1080S/E1083N) above, with C108R, R109N, Q112A, Q252S, S253N, N256E counted along it
For the next experiment, the target named is PUM1 PUF domain R3-GRW (Homo sapiens, UniProt Q14671 828-1176, C935G;Q939W). The procedure, abridged:
as §1

The target in a further experiment is PUM1 PUF domain R2-RKW (Homo sapiens, UniProt Q14671 828-1176, N899R;Y900K;Q903W). In outline:
as §1

For a further experiment, the target named is PUM1 PUF domain R2-RHE (Homo sapiens, UniProt Q14671 828-1176, N899R;Y900H;Q903E). The procedure, abridged:
as §1

For the next experiment, the target named is PUM1 PUF domain R8-AYR (Homo sapiens, UniProt Q14671 828-1176, N1122A;Q1126R). In outline: as §1
PUM1 PUF domain R8-AYR, sequence (Q14671 828-1176 N1122A/Q1126R): as the sequence (Q14671 828-1176 S1079Q/N1080S/E1083N) above, with Q252S, S253N, N256E, N295A, Q299R counted along it
For a further experiment, the target named is PUM1 PUF domain R8-PFH (Homo sapiens, UniProt Q14671 828-1176, N1122P;Y1123F;Q1126H). In outline: as §1
PUM1 PUF domain R8-PFH, sequence (Q14671 828-1176 N1122P/Y1123F/Q1126H): as the sequence (Q14671 828-1176 S1079Q/N1080S/E1083N) above, with Q252S, S253N, N256E, N295P, Y296F, Q299H counted along it
For another experiment, the target named is PUM1 PUF domain R8-RRH (Homo sapiens, UniProt Q14671 828-1176, N1122R;Y1123R;Q1126H). In outline:
as §1

For the next experiment, the target named is PUM1 PUF domain R3-PYY (Homo sapiens, UniProt Q14671 828-1176, C935P;R936Y;Q939Y). The procedure, abridged:
as §1

In a further experiment the target is PUM1 PUF domain R5-QSR (Homo sapiens, UniProt Q14671 828-1176, C1007Q;R1008S;Q1011R). In outline: as §1
PUM1 PUF domain R5-QSR, sequence (Q14671 828-1176 C1007Q/R1008S/Q1011R): as the sequence (Q14671 828-1176 S1079Q/N1080S/E1083N) above, with C180Q, R181S, Q184R, Q252S, S253N, N256E counted along it
Another experiment has as its target PUM1 PUF domain R5-TRM (Homo sapiens, UniProt Q14671 828-1176, C1007T;Q1011M). The procedure, abridged: as §1
Another experiment has as its target PUM1 PUF domain R5-PMK (Homo sapiens, UniProt Q14671 828-1176, C1007P;R1008M;Q1011K). In outline:
as §1

A further experiment addresses PUM1 PUF domain R4-VNS (Homo sapiens, UniProt Q14671 828-1176, N971V;H972N;Q975S). The procedure, abridged: as §1
Another experiment addresses PUM1 PUF domain R5-RMT (Homo sapiens, UniProt Q14671 828-1176, C1007R;R1008M;Q1011T). The procedure, abridged:
as §1

PUM1 PUF domain R4-VNS, sequence (Q14671 828-1176 N971V/H972N/Q975S): as the sequence (Q14671 828-1176 S1079Q/N1080S/E1083N) above, with N144V, H145N, Q148S, Q252S, S253N, N256E counted along it
PUM1 PUF domain R3-GRW, sequence (Q14671 828-1176 C935G/Q939W): as the sequence (Q14671 828-1176 S1079Q/N1080S/E1083N) above, with C108G, Q112W, Q252S, S253N, N256E counted along it
PUM1 PUF domain R8-RRH, sequence (Q14671 828-1176 N1122R/Y1123R/Q1126H): as the sequence (Q14671 828-1176 S1079Q/N1080S/E1083N) above, with Q252S, S253N, N256E, N295R, Y296R, Q299H counted along it
PUM1 PUF domain R7-KVV, sequence (Q14671 828-1176 S1079K/N1080V/E1083V): as the sequence (Q14671 828-1176 S1079Q/N1080S/E1083N) above, with Q252K, S253V, N256V counted along it
PUM1 PUF domain R5-RMT, sequence (Q14671 828-1176 C1007R/R1008M/Q1011T): as the sequence (Q14671 828-1176 S1079Q/N1080S/E1083N) above, with C180R, R181M, Q184T, Q252S, S253N, N256E counted along it
PUM1 PUF domain R3-PYY, sequence (Q14671 828-1176 C935P/R936Y/Q939Y): as the sequence (Q14671 828-1176 S1079Q/N1080S/E1083N) above, with C108P, R109Y, Q112Y, Q252S, S253N, N256E counted along it
PUM1 PUF domain R7-KHF, sequence (Q14671 828-1176 S1079K/N1080H/E1083F): as the sequence (Q14671 828-1176 S1079Q/N1080S/E1083N) above, with Q252K, S253H, N256F counted along it
PUM1 PUF domain R1-VKK, sequence (Q14671 828-1176 S863V/R864K/Q867K): as the sequence (Q14671 828-1176 S1079Q/N1080S/E1083N) above, with S36V, R37K, Q40K, Q252S, S253N, N256E counted along it
PUM1 PUF domain R2-RHE, sequence (Q14671 828-1176 N899R/Y900H/Q903E): as the sequence (Q14671 828-1176 S1079Q/N1080S/E1083N) above, with N72R, Y73H, Q76E, Q252S, S253N, N256E counted along it
PUM1 PUF domain R1-RNQ, sequence (Q14671 828-1176 S863R/R864N): as the sequence (Q14671 828-1176 S1079Q/N1080S/E1083N) above, with S36R, R37N, Q252S, S253N, N256E counted along it
PUM1 PUF domain R5-TRM, sequence (Q14671 828-1176 C1007T/Q1011M): as the sequence (Q14671 828-1176 S1079Q/N1080S/E1083N) above, with C180T, Q184M, Q252S, S253N, N256E counted along it
PUM1 PUF domain R5-PMK, sequence (Q14671 828-1176 C1007P/R1008M/Q1011K): as the sequence (Q14671 828-1176 S1079Q/N1080S/E1083N) above, with C180P, R181M, Q184K, Q252S, S253N, N256E counted along it
PUM1 PUF domain R2-RKW, sequence (Q14671 828-1176 N899R/Y900K/Q903W): as the sequence (Q14671 828-1176 S1079Q/N1080S/E1083N) above, with N72R, Y73K, Q76W, Q252S, S253N, N256E counted along it

Regarding “GGCUAGAACUAGUGGAUCCCCCGGCGCCCGGCGGCUCGAGCCCGGGUAAGUCUAAAUAGUCUGCAUGCCGCCGGGCGCCAUGCCUGCAGGUCGACUCUAGAAAACAUG”, the binding signal with PUM1 PUF domain R7-KHF was 2.94 log2 enrichment (interaction score). For the sequence “GGCUAGAACUAGUGGAUCCCCCGGCGCCCGGCGGCUCGAGCCCGGGUAAGUGUAAAUUGUCUGCAUGCCGCCGGGCGCCAUGCCUGCAGGUCGACUCUAGAAAACAUG”, the binding signal with PUM1 PUF domain R1-VKK was 2.11 log2 enrichment (interaction score).

For “GGCUAGAACUAGUGGAUCCCCCGGCGCCCGGCGGCUCGAGCCCGGGUAAGUGUAAAUCGUCUGCAUGCCGCCGGGCGCCAUGCCUGCAGGUCGACUCUAGAAAACAUG”, the binding signal with PUM1 PUF domain R1-RNQ is 4.55 log2 enrichment (interaction score).

As for “GGCUAGAACUAGUGGAUCCCCCGGCGCCCGGCGGCUCGAGCCCGGGUAAGUUUAAAUAGUCUGCAUGCCGCCGGGCGCCAUGCCUGCAGGUCGACUCUAGAAAACAUG”, the binding signal with PUM1 PUF domain R7-QSN is 4.28 log2 enrichment (interaction score); in the experiment with PUM1 PUF domain R7-KVV it was 2.62 log2 enrichment (interaction score). As to “GGCUAGAACUAGUGGAUCCCCCGGCGCCCGGCGGCUCGAGCCCGGGUAAGUGUAAUUAGUCUGCAUGCCGCCGGGCGCCAUGCCUGCAGGUCGACUCUAGAAAACAUG”, the binding signal with PUM1 PUF domain R3-RNA is 3.87 log2 enrichment (interaction score); with PUM1 PUF domain R3-GRW, 0.31 log2 enrichment (interaction score).

With “GGCUAGAACUAGUGGAUCCCCCGGCGCCCGGCGGCUCGAGCCCGGGUAAGUGUAAAGAGUCUGCAUGCCGCCGGGCGCCAUGCCUGCAGGUCGACUCUAGAAAACAUG”, the binding signal in the experiment with PUM1 PUF domain R2-RKW was 2.92 log2 enrichment (interaction score); in the experiment with PUM1 PUF domain R2-RHE, 3.71 log2 enrichment (interaction score). Regarding “GGCUAGAACUAGUGGAUCCCCCGGCGCCCGGCGGCUCGAGCCCGGGUAAGCGUAAAUAGUCUGCAUGCCGCCGGGCGCCAUGCCUGCAGGUCGACUCUAGAAAACAUG”, the binding signal was 4.07 log2 enrichment (interaction score) with PUM1 PUF domain R8-AYR, 2.98 log2 enrichment (interaction score) with PUM1 PUF domain R8-PFH and 2.65 log2 enrichment (interaction score) with PUM1 PUF domain R8-RRH.

For the sequence “GGCUAGAACUAGUGGAUCCCCCGGCGCCCGGCGGCUCGAGCCCGGGUAAGUGUAAAUAGUCUGCAUGCCGCCGGGCGCCAUGCCUGCAGGUCGACUCUAGAAAACAUG”, the binding signal was 4.26 log2 enrichment (interaction score) with PUM1 PUF domain R8-AYR; 0.67 log2 enrichment (interaction score) in the experiment with PUM1 PUF domain R8-RRH; 6.39 log2 enrichment (interaction score) with PUM1 PUF domain R3-PYY; 4.33 log2 enrichment (interaction score) with PUM1 PUF domain R3-GRW; 1.54 log2 enrichment (interaction score) with PUM1 PUF domain R5-QSR; 2.74 log2 enrichment (interaction score) in the experiment with PUM1 PUF domain R5-TRM. Take “GGCUAGAACUAGUGGAUCCCCCGGCGCCCGGCGGCUCGAGCCCGGGUAAGUGUUAAUAGUCUGCAUGCCGCCGGGCGCCAUGCCUGCAGGUCGACUCUAGAAAACAUG”: the binding signal with PUM1 PUF domain R5-PMK was 2.73 log2 enrichment (interaction score). With “GGCUAGAACUAGUGGAUCCCCCGGCGCCCGGCGGCUCGAGCCCGGGUAAGUGUACAUAGUCUGCAUGCCGCCGGGCGCCAUGCCUGCAGGUCGACUCUAGAAAACAUG”, in the experiment with PUM1 PUF domain R4-VNS, the binding signal was 1.91 log2 enrichment (interaction score).

Consider “GGCUAGAACUAGUGGAUCCCCCGGCGCCCGGCGGCUCGAGCCCGGGUAAGUGUAUAUAGUCUGCAUGCCGCCGGGCGCCAUGCCUGCAGGUCGACUCUAGAAAACAUG”, for which, in the experiment with PUM1 PUF domain R4-VNS, the binding signal is 2.92 log2 enrichment (interaction score). As to “GGCUAGAACUAGUGGAUCCCCCGGCGCCCGGCGGCUCGAGCCCGGGUAAGUGUCAAUAGUCUGCAUGCCGCCGGGCGCCAUGCCUGCAGGUCGACUCUAGAAAACAUG”, the binding signal was 3.58 log2 enrichment (interaction score) with PUM1 PUF domain R5-RMT and 4.21 log2 enrichment (interaction score) with PUM1 PUF domain R5-QSR.
